Measurements taken from PubChem BioAssay (EPA / NIEHS).
Records with an inconclusive call do not appear. The source made the active and inactive calls. Rule for the calls: active = hit-call score of the fitted dose curve at least 0.9, where 1 is the maximum; inconclusive = response in the unintended direction; inactive = score below 0.9.

The compounds below were run against Adenosine receptor A1 (Bos taurus) (UniProt P28190) (assay: NVS_GPCR_bAdoR_NonSelective: NovaScreen (NVS) G Protein-Coupled Receptor Assay for bovine Adenosine Receptor (AdoR), Non-selective Binding (AID 2283244)).
Chain of Adenosine receptor A1 (Bos taurus) (P28190 whole entry, looked up): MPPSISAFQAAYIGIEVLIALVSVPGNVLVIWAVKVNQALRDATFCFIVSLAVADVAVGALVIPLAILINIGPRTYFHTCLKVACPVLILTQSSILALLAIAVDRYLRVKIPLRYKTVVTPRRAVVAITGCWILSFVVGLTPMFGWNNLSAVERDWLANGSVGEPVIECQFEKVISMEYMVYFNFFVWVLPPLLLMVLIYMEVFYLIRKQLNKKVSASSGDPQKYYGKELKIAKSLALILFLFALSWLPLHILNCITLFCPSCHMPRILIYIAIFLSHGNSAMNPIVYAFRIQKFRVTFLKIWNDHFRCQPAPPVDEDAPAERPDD
In short: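 Cell-free binding with membranes from bovine striatum: radioligand displaced by test chemical, read after 1 h by filtration and scintillation. Single-point 25 uM duplicate primary, 50 uM top concentration in follow-up curves, DMSO baseline.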
For `CCOC(=O)CC(SP(=O)(OC)OC)C(=O)OCC` (configuration not stated), the outcome was “inactive”. With `Cc1cc(C2CC2)nc(Nc2ccccc2)n1` the AC50 was 25 µM (active). For `CSc1nc(NC(C)C)nc(NC(C)C)n1`, the AC50 was 5.37 µM (active). `CCNc1nc(Cl)nc(NC(C)(C)C#N)n1` was tested, and the AC50 was 13.3 µM (active).

The compounds below were run on guinea pig Muscarinic, Peripheral (Mperiperal) Receptor, Non-selective Binding, gene 100379235 (assay: NVS_GPCR_gMPeripheral_NonSelective: NovaScreen (NVS) G Protein-Coupled Receptor Assay for guinea pig Muscarinic, Peripheral (Mperiperal) Receptor, Non-selective Binding (AID 2283250)).
In short: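 Screened in duplicate at 25 uM, hits retested in concentration series to 50 uM max, using bladder membrane radioligand displacement from guinea pig. Filtration and scintillation counting 1 h post-dose, fitted relative to DMSO.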
For `CCOC(=O)CC(SP(=O)(OC)OC)C(=O)OCC` (configuration not stated), the outcome was “inactive”. `Cc1cc(C2CC2)nc(Nc2ccccc2)n1` was tested, and the outcome was “inactive”. In the case of `CCOC(=O)COc1cc(-c2nn(C)c(OC(F)F)c2Cl)c(F)cc1Cl`, the outcome was “inactive”. With `N#CSCSC#N` the AC50 was 7.4 µM (active). In the case of `Cc1ccn2nc(S(=O)(=O)Nc3c(F)cccc3F)nc2n1`, the outcome was “inactive”.

These compounds were tested against human Serotonin, 5-Hydroxytryptamine Receptor 5A (5HT5A), HTR5A (gene 3361) (UniProt P47898) (assay: NVS_GPCR_h5HT5A: NovaScreen (NVS) G Protein-Coupled Receptor Assay for human Serotonin, 5-Hydroxytryptamine Receptor 5A (5HT5A) (AID 2283251)).
Chain of human Serotonin, 5-Hydroxytryptamine Receptor 5A (5HT5A), HTR5A (gene 3361) (P47898 whole entry, looked up): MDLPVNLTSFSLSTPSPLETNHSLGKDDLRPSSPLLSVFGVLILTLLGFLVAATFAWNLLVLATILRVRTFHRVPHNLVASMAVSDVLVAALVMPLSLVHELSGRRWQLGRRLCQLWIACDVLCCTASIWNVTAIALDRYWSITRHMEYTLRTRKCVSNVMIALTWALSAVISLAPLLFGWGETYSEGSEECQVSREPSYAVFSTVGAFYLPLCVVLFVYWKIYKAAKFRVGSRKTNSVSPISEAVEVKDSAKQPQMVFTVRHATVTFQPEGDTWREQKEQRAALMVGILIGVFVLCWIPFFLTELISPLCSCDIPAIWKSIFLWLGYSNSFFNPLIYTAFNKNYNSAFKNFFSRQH
In short: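 Membranes from HEK293 cells, radioligand binding read by filtration and scintillation after 1 h. Single-concentration duplicate testing at 25 uM, then concentration-response for actives; positive-direction fitting relative to DMSO.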
`CC(Oc1cccc(Cl)c1)C(=O)O` (configuration not stated) was tested, and the outcome was “inactive”. In the case of `O=C(O)c1cc(Oc2ccc(C(F)(F)F)cc2Cl)ccc1[N+](=O)[O-]`, the outcome was “inactive”. `CCOP(=S)(OCC)Oc1ccc2c(C)c(Cl)c(=O)oc2c1` was tested, and the outcome was “inactive”. With `CC(COc1ccc(Oc2ccccc2)cc1)Oc1ccccn1` (configuration not stated) the outcome was “inactive”. With `CNC(=O)Oc1cccc2c1OC(C)(C)O2` the outcome was “inactive”. With `CC(C)[C@H](C(=O)O[C@H](C#N)c1cccc(Oc2ccccc2)c1)c1ccc(Cl)cc1` the AC50 was 6.96 µM (active). `C=C(C)[C@H]1Cc2c(ccc3c2O[C@@H]2COc4cc(OC)c(OC)cc4[C@@H]2C3=O)O1` was tested, and the outcome was “inactive”.

Each compound was assayed against guinea pig Opioid, Kappa 1 Receptor (OpiateK), OPRK1 (gene 100135587) (UniProt P41144) (assay: NVS_GPCR_gOpiateK: NovaScreen (NVS) G Protein-Coupled Receptor Assay for guinea pig Opioid, Kappa 1 Receptor (OpiateK) (AID 2283252);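 note: radioligand displacement from kappa opioid receptor in guinea pig cerebellar membranes; active means reduced radioligand binding relative to DMSO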).
Chain of guinea pig Opioid, Kappa 1 Receptor (OpiateK), OPRK1 (gene 100135587) (P41144 whole entry, looked up): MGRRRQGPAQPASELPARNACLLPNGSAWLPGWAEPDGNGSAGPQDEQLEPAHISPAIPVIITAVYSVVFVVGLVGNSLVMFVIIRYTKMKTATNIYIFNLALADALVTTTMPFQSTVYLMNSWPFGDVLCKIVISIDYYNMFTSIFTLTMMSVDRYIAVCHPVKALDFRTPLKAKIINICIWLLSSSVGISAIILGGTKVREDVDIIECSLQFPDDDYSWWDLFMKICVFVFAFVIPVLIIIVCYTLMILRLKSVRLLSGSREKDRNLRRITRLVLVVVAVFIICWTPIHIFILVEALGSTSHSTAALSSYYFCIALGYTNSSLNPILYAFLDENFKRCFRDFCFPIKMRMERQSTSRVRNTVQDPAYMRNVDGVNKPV
Protocol: NVS_GPCR_gOpiateK is a biochemical, single-readout assay that uses extracted gene-proteins from Guinea pig cerebellar membranes in a tissue-based cell-free assay. Measurements were taken 2 hours after chemical dosing in a 48-well plate.NVS_GPCR_gOpiateK is one of one assay component(s) measured or calculated from the NVS_GPCR_gOpiateK assay. It is designed to make measurements of radioligand binding, a form of binding reporter, as detected with scintillation counting signals by Filter-based radiodetection technology.Data from the assay component NVS_GPCR_gOpiateK was analyzed into 1 assay endpoint. This assay endpoint, NVS_GPCR_gOpiateK, was analyzed in the positive analysis fitting direction relative to DMSO as the negative control and baseline of activity. Using a type of binding reporter, loss-of-signal activity can be used to understand changes in the binding as they relate to the gene Oprk1. Furthermore, this assay endpoint can be referred to as a primary readout, because the performed assay has only produced 1 assay endpoint. To generalize the intended target to other relatable targets, this assay endpoint is annotated to the gpcr intended target family, where the subfamily is rhodopsin-like receptor.
Binding assays used specific radioligands (tritiated, iodinated) with non-radioactive competitive displacement ligands in agonist or antagonist protocols (as indicated) and various reference compounds and inhibitors to titrate specific binding to receptors and transporters. Most enzyme assays (CYPs, kinases, phosphatases, proteases, HDACs) used recombinant protein and specific substrates (fluorescence mostly, some colorimetric and radioactive) and inhibitors, followed by a biochemical separation of substrate and product. All assays for the biochemical HTS were initially run in duplicate at a single concentration (10 uM for CYP450 assays and 25 uM for all others). […] Each assay was run with positive and negative controls, and concurrent controls on every plate. The follow-up (secondary) screen tested active chemical-pairs in concentration series, as well as a few additional assays not tested in the primary screen, some selected negative inactives, and several cases re-run in the concentration series for confirmatory purposes.
With `CCOP(=O)(NC(C)C)Oc1ccc(SC)c(C)c1` (configuration not stated) the AC50 was 16.3 µM (active). With `CCCOCC(=Nc1ccc(Cl)cc1C(F)(F)F)n1ccnc1` the outcome was “inactive”. In the case of `N#CSCSC#N`, the AC50 was 38.7 µM (active). `COc1ccc(C(=CC(=O)N2CCOCC2)c2ccc(Cl)cc2)cc1OC` was tested, and the outcome was “inactive”.

These compounds were tested against human Adenosine A1 Receptor (AdoRA1), ADORA1 (gene 134) (UniProt P30542) (assay: NVS_GPCR_hAdoRA1: NovaScreen (NVS) G Protein-Coupled Receptor Assay for human Adenosine A1 Receptor (AdoRA1) (AID 2283254)).
Chain of human Adenosine A1 Receptor (AdoRA1), ADORA1 (gene 134) (P30542 whole entry, looked up): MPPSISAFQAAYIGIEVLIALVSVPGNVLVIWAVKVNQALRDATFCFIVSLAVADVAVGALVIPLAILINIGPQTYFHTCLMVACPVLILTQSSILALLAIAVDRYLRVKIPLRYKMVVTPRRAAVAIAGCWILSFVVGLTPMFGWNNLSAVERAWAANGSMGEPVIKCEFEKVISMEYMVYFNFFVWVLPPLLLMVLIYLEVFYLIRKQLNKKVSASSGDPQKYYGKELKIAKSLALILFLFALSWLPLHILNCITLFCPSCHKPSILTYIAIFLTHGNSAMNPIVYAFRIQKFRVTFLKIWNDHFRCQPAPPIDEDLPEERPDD
In short: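 Each chemical is first tested twice at 25 uM, actives later in dilution series, against a radioligand bound to human cortex membranes; after 1 h, filter-retained counts are compared with DMSO controls, lower signal indicating displacement.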
With `C#CCC1=C(C)C(OC(=O)C2C(C=C(C)C)C2(C)C)CC1=O` (configuration not stated) the outcome was “inactive”. With `CCOC(=O)CC(SP(=O)(OC)OC)C(=O)OCC` (configuration not stated) the outcome was “inactive”. `Cc1cc(C2CC2)nc(Nc2ccccc2)n1` was tested, and the AC50 was 9.57 µM (active). `CSc1nc(NC(C)C)nc(NC(C)C)n1` was tested, and the AC50 was 3.54 µM (active). In the case of `CCNc1nc(Cl)nc(NC(C)(C)C#N)n1`, the AC50 was 4.08 µM (active). `COc1ccc(C(=CC(=O)N2CCOCC2)c2ccc(Cl)cc2)cc1OC` was tested, and the AC50 was 14.2 µM (active).

What follows are compounds tested against human Adenosine A2a Receptor (AdoRA2a), ADORA2A (gene 135) (UniProt P29274) (assay: NVS_GPCR_hAdoRA2a: NovaScreen (NVS) G Protein-Coupled Receptor Assay for human Adenosine A2a Receptor (AdoRA2a) (AID 2283256)).
Chain of human Adenosine A2a Receptor (AdoRA2a), ADORA2A (gene 135) (P29274 whole entry, looked up): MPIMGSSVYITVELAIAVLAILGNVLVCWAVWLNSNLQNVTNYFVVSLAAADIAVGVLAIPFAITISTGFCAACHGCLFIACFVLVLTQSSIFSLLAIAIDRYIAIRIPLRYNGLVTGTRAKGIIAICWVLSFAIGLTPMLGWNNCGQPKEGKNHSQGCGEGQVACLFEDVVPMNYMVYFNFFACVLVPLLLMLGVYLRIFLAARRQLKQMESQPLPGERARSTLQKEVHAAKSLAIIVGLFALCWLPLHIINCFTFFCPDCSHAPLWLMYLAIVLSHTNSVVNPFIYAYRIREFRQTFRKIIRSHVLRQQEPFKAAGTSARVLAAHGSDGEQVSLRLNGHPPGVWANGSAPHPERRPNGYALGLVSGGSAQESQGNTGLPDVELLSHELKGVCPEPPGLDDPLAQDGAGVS
In short: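 HEK293-derived receptor preparation, radioligand displacement, 1.5 h, filtration + scintillation read. Loss of bound signal scored vs DMSO. Single-point 25 uM in duplicate first, then concentration-response for actives.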
In the case of `O=C(O)c1cc(Oc2ccc(C(F)(F)F)cc2Cl)ccc1[N+](=O)[O-]`, the AC50 was 7.71 µM (active). For `CCOC(=O)CC(SP(=O)(OC)OC)C(=O)OCC` (configuration not stated), the outcome was “inactive”. For `O=[N+]([O-])c1cc(C(F)(F)F)c(Cl)c([N+](=O)[O-])c1Nc1ncc(C(F)(F)F)cc1Cl`, the AC50 was 6.87 µM (active). For `Cc1cc(C2CC2)nc(Nc2ccccc2)n1`, the AC50 was 14.1 µM (active). For `CSc1nc(NC(C)C)nc(NC(C)C)n1`, the AC50 was 4.59 µM (active). In the case of `CCNc1nc(Cl)nc(NC(C)(C)C#N)n1`, the AC50 was 5.75 µM (active).
